Screening data (PubChem BioAssay)
Tau fluor cs = counter-screen for tau fibril formation inhibitors. tau K18 P301L Alexa594 fluorescence, heparin fibrillization. Potency, µM (top dose mostly 57.7 µM), inactives show at the top dose activity change, negative = decrease. 0.93% of 280,000 active; note: nearly all actives have a fitted effect of over 55% in size
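Human tau K18 P301L (15 uM unlabeled, 0.24 uM Alexa 594-labeled) in 100 mM sodium acetate pH 7 with 20 uM heparin, 6 hr at 37 C. ThT 30 uM added, 1 hr ambient; Alexa 594 FP and total fluorescence read at 555/632 nm.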
JMJD2E inh = JMJD2E (human) inhibition. B2RXH2. JMJD2E catalytic domain, FDH-coupled NADH fluorescence (FDH is formaldehyde dehydrogenase). Potency, µM (titrated, usually from 57.1 µM), inactives show at the highest dose activity change, negative = inhibition, hits mostly inhibitors. 1.6% of 230,000 active. AID 2147; active = well fitted inhibition curve with a large enough effect, not every such curve was filed as active; inconclusive = small, poorly fitted or top-dose-only effect, or another doubt; inactive = no such curve, though single readings can be large or run the other way;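 note: 0% = wells with enzyme and -100% = buffer wells without enzyme; nearly all actives have a fitted effect of over 50% in size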
Target sequence (B2RXH2 1-337 limits assumed): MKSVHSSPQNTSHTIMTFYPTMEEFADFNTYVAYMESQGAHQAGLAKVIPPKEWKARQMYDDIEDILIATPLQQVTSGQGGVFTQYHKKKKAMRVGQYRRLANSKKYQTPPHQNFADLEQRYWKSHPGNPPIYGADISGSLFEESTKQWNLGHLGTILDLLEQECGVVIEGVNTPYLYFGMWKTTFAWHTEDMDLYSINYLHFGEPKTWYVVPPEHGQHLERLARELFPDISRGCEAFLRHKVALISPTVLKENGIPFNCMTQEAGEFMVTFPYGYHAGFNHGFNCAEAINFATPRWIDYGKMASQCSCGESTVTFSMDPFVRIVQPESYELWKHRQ
HPGD inh = inhibitors of human 15-hydroxyprostaglandin dehydrogenase (HPGD); purified HPGD, NADH fluorescence kinetic, PGE2 substrate; P15428; 4.3% of 150,000 active; Potency, µM, for the others: at the top dose activity change, negative = inhibition, usual class: inhibitors; active = well fitted inhibition curve with a large enough effect, not every such curve was filed as active; inconclusive = small, poorly fitted or top-dose-only effect, or another doubt; inactive = no such curve, though single readings can be large or run the other way
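NADH formation kinetics: reaction with 30 uM PGE2 and 1 mM NAD+ (final), 20 nM enzyme, Tris-HCl pH 8 with Tween 20, after 15 min compound preincubation at room temperature. Fluorescence change, last versus first of five reads.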
Tau ThT inhib = tau fibrillization inhibition (ThT binding); AID 1460; 2.1% of 270,000 active; recombinant tau K18 P301L (four-repeat tau fragment), heparin-induced fibrillization, ThT fluorescence; Potency, µM (doses to about 57.4 µM), for the others: top-dose activity, negative = inhibition, most hits filed as inhibitors; note: nearly all actives have a fitted effect of over 55% in size
Target sequence (P10636 561-689 P618L limits assumed): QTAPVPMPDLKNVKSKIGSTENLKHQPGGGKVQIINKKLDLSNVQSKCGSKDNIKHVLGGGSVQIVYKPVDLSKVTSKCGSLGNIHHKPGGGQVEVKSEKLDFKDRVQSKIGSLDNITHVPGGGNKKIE
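Heparin-induced fibrillization of the P301L-mutant K18 repeat-domain fragment of human tau was followed by ThT binding in quantitative high-throughput format.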
ALDH1A1 block = ALDH1A1 (human) enzyme inhibition. P00352. 7.3% of 220,000 active. Potency, µM (titrated, usually from 75.3 µM), inactives show at the top dose activity, negative = inhibition, most hits filed as inhibitors. Purified ALDH1A1, NADH fluorescence, propionaldehyde substrate; active = well fitted inhibition curve with a large enough effect, not every such curve was filed as active; inconclusive = small, poorly fitted or top-dose-only effect, or another doubt; inactive = no such curve, though single readings can be large or run the other way;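 note: plate controls were no enzyme wells and a reference inhibitor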
Tau FP inhib = blocks human tau fibril formation measured by polarization | P10636 | K18 P301L tau heparin fibrillization, Alexa594 FP, 6 h | Potency, µM (top dose mostly 57.7 µM), for inactives: at the top dose activity, negative = inhibition, hits mostly inhibitors | 0.39% of 280,000 active; note: nearly all actives have a fitted effect of over 55% in size
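Human K18 P301L fragment (15 uM unlabeled plus 0.24 uM Alexa 594-labeled) in 100 mM sodium acetate pH 7 with compound, aggregation induced by 20 uM heparin for 6 hr at 37 C. ThT (30 uM) added for 1 hr, then Alexa 594 FP read.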
The depositor's hits bear a star; ? = inconclusive; · = no result shown; ! = a repeat was not active; [ ] = dose if it differs, or a comment. In the library only some 9.9% were active in any assay of this set; here they are far more common. Unless noted, calls come from the whole dose curve; as a rule, active = well fitted curve in the direction sought with a large enough effect; inconclusive = small, poorly fitted or top-dose-only effect, or another doubt; inactive = no such curve, though single readings can be large; an effect the other way counts as inactive or inconclusive. Unless noted, % is set by controls: 0 for no effect and ±100 for the full control effect; potency is the fitted concentration of half-maximal effect.

SMILES	Tau fluor cs	JMJD2E inh	HPGD inh	Tau ThT inhib	ALDH1A1 block	Tau FP inhib
CCN1C/C(=C\c2cccc([N+](=O)[O-])c2)C(=O)/C(=C/c2cccc([N+](=O)[O-])c2)C1	-17%	-5%	-15%	?	?	?
COc1ccc(Cn2nnnc2CN2CCc3ccccc3C2)cc1	-12%	1%	-10%	-18%	11µM*	-4%
O=C(CCCN1C(=O)c2cccc3cccc(c23)C1=O)N1CCN(c2ncccn2)CC1	0%	-10%	·	?	28µM*	0%
C/C(=N\NC(=O)CNc1cccc(C(F)(F)F)c1)c1ccc(Br)cc1	-3%	-4%	-14%	5%	?	-6%
O=C(Oc1ccc(F)cc1)c1nc(SCc2ccccc2F)ncc1Cl	-21%	·	·	?	·	-11%
CCSC1=N/C(=C/c2ccsc2)C(=O)N1c1ccccc1	-11%	?	-15%	-11%	?	-6%
CCN(CC)CCCN(C(=O)Cn1nnc(-c2ccc(OC)c(OC)c2)n1)C(C(=O)NC(C)(C)C)c1ccc(F)cc1 (stereo unspecified)	-9%	-14%	·	-4%	8%	-4%
CCN(CC)CCNC(=O)CCn1c(=S)[nH]c2cc3c(cc2c1=O)OCO3	14%	-11%	-15%	0%	17%	3%
Cc1ccc(CNC(=O)c2ccc3nc(SCc4ccc(F)cc4)[nH]c3c2)cc1	?	·	·	3%	·	22µM*
COc1ccc(NC(=O)Cn2c(=O)n(CCCC(=O)NCCc3ccc(C)cc3)c(=O)c3ccccc32)cc1Cl	-25%	·	·	-5%	·	-4%
CC(=O)Nc1sc(N/N=C/c2ccc(N(C)C)cc2)nc1-c1ccc(C)cc1	32µM*[quencher]	?	·	16µM*	·	-6%
CS(=O)(=O)c1ccc(Sc2nc3ccccc3s2)c([N+](=O)[O-])c1	?	6%	-7%	?	6%	10%
Cc1nn(-c2ccc(S(=O)(=O)O)cc2)c(O)c1N=Nc1ccc(-c2ccc(N=Nc3ccc4c(S(=O)(=O)O)cc(S(=O)(=O)O)c(N)c4c3O)c(O)c2)cc1O.[Cu].[Cu]	·	·	0.79µM*	·	?	·
COc1cccc(NC(=O)C(=O)NCCc2csc(-c3ccc(C(F)(F)F)cc3)n2)c1	-19%	·	·	-4%	·	-10%
CCOC(=O)C(NC(=O)CC)(Nc1ccccc1)C(F)(F)F (stereo unspecified)	-9%	5%	-2%	?	7%	-6%
COc1cccc(N=Nc2c(=O)[nH]n3c(=O)c4c([nH]c23)CCC4)c1	-21%	6%	14µM*	7.1µM*	-6%	7%
COc1ccc(Nc2cc(C(=O)NCCCN3CCN(c4ccc(OC)cc4)CC3)c3ccccc3n2)cc1	4µM*[quencher]	·	·	14µM*	·	-2%
CCSc1nnc(NC(=O)c2ccccn2)s1	-9%	-5%	-10%	-15%	?	-3%
C/C(=N\NC(=O)c1cccc(Cl)c1)c1cccc(NC(=O)c2ccco2)c1	-25%	-6%	-17%	?	-4%	-1%
COc1ccc(NC(=S)NCCCCCC(=O)C[N+](=O)[O-])cc1	-15%	-2%	·	?	2.5µM*	5%
O=c1c2cc(Cl)ccc2[nH]c(=S)n1Cc1ccco1	-17%	-2%	-20%	-7%	11µM*	10%
COC(=O)CCCC1=CC2=C(c3ccccc3)C(=O)C(C)(OC(=O)C3CCCC3)C(=O)C2=CN1CCN1CCOCC1 (stereo unspecified)	-6%[11.6 µM]	3.2µM*!	-3%	-13%[11.5 µM]	-4%[13.5 µM]	-3%[11.6 µM]
Cc1ccc2nc(-c3cccnc3)cc(C(=O)N3CCN(c4ccc([N+](=O)[O-])cc4)CC3)c2c1	-18%	-4%	·	?	8.9µM*	-7%
Cn1cccc1C(=O)N1CCC2(CC1)CN(C(c1ccccc1)c1ccccc1)C2	·	·	-16%	·	?	·
COc1ccc(C[C@@](C)(N)C(=O)O)cc1OC	·	11µM*	-1%	·	-13%[20.9 µM]	·
COCCCNC(=O)C1CCN(C(=O)c2cnn(-c3ccccc3)c2-n2cccc2)CC1	1%	·	·	2%	·	-3%
O=C(c1ccccc1Cl)N1CCCC(c2nc3c(nnn3Cc3ccccc3)c(=O)[nH]2)C1 (stereo unspecified)	6%	-1%	16µM*	-8%	-13%	1%
